Assay outcomes (PubChem)
In the library only some 6.4% were active in any assay of this set; here they are far more common.
VP16 counter: VP16 counterscreen qHTS for inhibitors of ROR gamma transcriptional activity | Drosophila S2 Gal4-VP16 UAS-luciferase, luminescence, 20 h | Potency, µM (top dose mostly 53.6 µM), usual class: inhibitors | actives 3.5% (n = 310,000);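 also: Gal4-VP16 expression switched on by copper sulfate through the metallothionein promoter; nearly all actives have a fitted effect of over 50% in size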
RORg inh: qHTS for inhibitors of ROR gamma transcriptional activity | actives 5.4% (n = 310,000) | Potency, µM (top dose mostly 53.6 µM), actives largely listed as inhibitors | Drosophila S2 Gal4-RORgamma UAS-luciferase reporter, 20 h | Nuclear receptor ROR-gamma (Mus musculus), P51450; also: nearly all actives have a fitted effect of over 60% in size
Target sequence (P51450 whole entry, looked up, the tested form may be a part): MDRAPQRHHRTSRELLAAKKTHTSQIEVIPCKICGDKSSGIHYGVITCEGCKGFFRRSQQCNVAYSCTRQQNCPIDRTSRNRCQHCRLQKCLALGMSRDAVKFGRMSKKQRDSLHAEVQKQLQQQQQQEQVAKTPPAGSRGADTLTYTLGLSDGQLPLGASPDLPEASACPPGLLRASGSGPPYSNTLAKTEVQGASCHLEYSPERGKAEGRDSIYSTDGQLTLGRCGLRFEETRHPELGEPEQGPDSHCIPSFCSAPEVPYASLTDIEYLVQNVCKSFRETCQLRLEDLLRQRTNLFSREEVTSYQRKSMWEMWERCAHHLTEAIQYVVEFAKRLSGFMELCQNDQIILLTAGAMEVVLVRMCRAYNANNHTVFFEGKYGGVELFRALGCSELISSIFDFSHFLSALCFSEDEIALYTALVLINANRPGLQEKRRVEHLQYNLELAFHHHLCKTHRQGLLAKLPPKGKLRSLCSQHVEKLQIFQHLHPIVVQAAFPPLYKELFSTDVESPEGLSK
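Drosophila Schneider cells stably carrying a metallothionein-driven Gal4 DBD–ROR gamma fusion and a UAS-Photinus luciferase reporter were exposed to compound for 1 hr, then induced with copper sulfate (700 uM final) for 20 hr at ambient temperature before luminescence reading.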
KinaseGlo FLuc: Counterscreen for Luciferase (Kinase-Glo TM) Inhibition; Potency, µM (top dose mostly 38.3 µM), usual class: inhibitors; actives 0.28% (n = 200,000); Kinase-Glo luciferase, ATP luminescence, 8 min; Luciferin 4-monooxygenase (Photuris pensylvanica), Q27757; also: nearly all actives have a fitted effect of over 60% in size
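Luminescence was the read-out, taken after 8-minute incubation at ambient temperature. Luciferase turned over luciferin with 10 uM ATP in imidazole pH 7.2 buffer containing KCl, MgCl2, Tween 20 and BSA.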
A number is an active result; n = inactive; u = inconclusive; x = no result given; ! = a repeat was not active; [ ] = remark or other dose. Calls follow the shape of the dose curve; as a rule, active = well fitted curve in the direction sought with a large enough effect; inconclusive = small, poorly fitted or top-dose-only effect, or another doubt; inactive = no such curve, though single readings can be large; an effect the other way counts as inactive or inconclusive.

SMILES	VP16 counter	RORg inh	KinaseGlo FLuc
COC(=O)c1cnc(SCc2ccc([N+](=O)[O-])cc2)n1C	n	n	x
CCNc1nc(NC(C)(C)C)nc(Oc2ccc(=O)n(-c3ccccc3)n2)n1	n	n	n
COc1ccc(NC(=O)c2cc3cccc(OC)c3oc2=Nc2ccc(C(=O)O)cc2)cc1OC	u	0.447µM	n
COc1ccc(C)cc1NC(=O)COC(=O)c1ccc([N+](=O)[O-])o1	n	n	n
Cc1cc(C)n(CC(=O)NN)n1	n	n	n
O=C(CCCOc1ccc(Cl)cc1Cl)N/N=C/c1ccc(Cl)cc1	u	n	n
CCCOc1cccc(-c2cc(C(=O)N/N=C/c3cccnc3)c3ccccc3n2)c1	n	n	x
Cc1cc(C)n(-c2ccc(NC(=O)C3CCCCN3C(=O)c3cc(C)oc3C)cc2)n1 (stereo not drawn)	n	n	x
O=C(NNC(=O)c1cccc2ccccc12)c1ccccc1O	n	n	x
COc1ccc2cc(CCNS(=O)(=O)c3c(C)cc(C)cc3C)c(=O)[nH]c2c1	n	n	x
c1ccc(-c2nccc(-c3ccco3)n2)nc1	n	13µM	n
CCCC(=O)NNc1c2ccccc2nc2ccccc12	n	n[10 µM]	n
CCN(CC)CCOc1c(Br)ccc2c1sc1nc3n(c(=O)c12)CCC3	n	n	n
CC1(OC(=O)c2ccc(Cl)nc2)C(=O)C=C2C=C(c3ccc(C#N)cc3)OC=C2C1=O (stereo not drawn)	n	n	n
O=C(Nc1nonc1-c1ccc(F)cc1)c1ccco1	n	n	x
COc1ccc(/C=C/C(=O)Nc2ccccc2C(=O)O)cc1OC	7.9µM	3.5µM	n
C[C@H](C(=O)O)c1ccc2cc(O)ccc2c1	n	n	x
CCCCC/C=C\C/C=C\C/C=C\C/C=C\CCCCCC(=O)NCCCC(=O)O	n	n	n
O=C(CCCN1C(=O)/C(=C/c2ccccc2)SC1=S)Nc1ccccc1O	u	4.5µM	n
CCn1c(-c2ccccn2)nc2cc(S(=O)(=O)N(C)C)ccc21	n	n	x
CC1=CS(=O)(=O)CC1SC(=S)N(C)C1CCS(=O)(=O)C1 (stereo not drawn)	n	n	n
C=CCOc1ccc(C2/C(=C(/O)c3ccc4c(c3)CC(C)O4)C(=O)C(=O)N2CCCN2CCOCC2)cc1 (stereo not drawn)	n	n	x
COC(=O)c1c(NC(=S)NN2CCN(C)CC2)sc2c1CCC(C)C2 (stereo not drawn)	5µM	2µM	n
Cc1[nH]n(-c2ccccc2)c(=O)c1C(=O)c1ccc(Cl)cc1	n	11µM	x
CC(C)c1ccc(N(CC(=O)NC(C)(C)C)C(=O)CCC(=O)Nc2nccs2)cc1	n	u	x
SMILES	VP16 counter	RORg inh	KinaseGlo FLuc
Cc1oc(-c2ccccc2Cl)nc1CS(=O)(=O)CC(=O)NCCN1CCOCC1	n	n	x
O=C(Nc1ccc(OCc2ccccc2)cc1)c1ccccc1	n	n	n
COc1ccc(CCN(Cc2nc3ccccc3c(=O)[nH]2)C(=O)C2CC2)cc1	13µM	3.2µM	n
Cc1cc(C)n(-c2nc(NCC(C)O)c3c4c(sc3n2)CCCC4)n1 (stereo not drawn)	1µM	u	n
CC1(C)CC(=S)Nc2ccccc2S1	5µM	2.8µM	n
COC(CNC(=O)CCc1c(C)nc2c(-c3ccccc3)c(C)nn2c1C)OC	n	n	x
Cc1ccc(CNC(=O)C(=O)NCC2OCCN2C(=O)c2cccs2)cc1 (stereo not drawn)	n	n	n
COc1ccc(NC(=O)c2ccc([N+](=O)[O-])cc2[N+](=O)[O-])c(OC)c1	n	n	n
CCCC(=O)NC(=S)Nc1cccc(Cl)c1N1CCCC1	7.1µM	1.3µM	n
CCC1=C[C@@H]2CN(C1)Cc1c([nH]c3ccccc13)[C@@](C(=O)OC)(c1cc3c(cc1OC)N(C)[C@H]1[C@@](O)(C(=O)OC)[C@H](OC(C)=O)[C@]4(CC)C=CCN5CC[C@]31[C@@H]54)C2	n	n	x
COc1ccc(Cl)cc1NC(=S)NCCc1ccc(S(N)(=O)=O)cc1	n	n	x
O=S(=O)(Oc1ccc(Cl)cc1)c1cccc2cccnc12	n	n	x
CC1=NN(C(N)=S)C(=O)C1N=Nc1ccc(C)c(Br)c1 (stereo not drawn)	2.8µM	0.71µM	x
COc1ccc(C2C3C=CCCC3(C)C(=O)N2Cc2ccccc2)cc1Cl (stereo not drawn)	n	n	x
N#Cc1ccc2c(c1)C[C@]1(CCCCN3C(=O)c4ccccc4C3=O)Oc3c(c(=O)oc4ccccc34)C2O1	n[10 µM]	n[10 µM]	x
CC(Oc1ccccc1)C(=O)Nc1nc2c(s1)C(=O)CC(C)(C)C2 (stereo not drawn)	n	n	n
O=C(O)CCCC(=O)N1CCN(c2nc(-c3ccccc3Cl)c3cc(Br)ccc3n2)CC1	n	n	x
CCc1ccccc1N(CC(=O)NC1CCCCC1)C(=O)CNC(=O)c1ccco1	n	n	x
CC1CCN(C(=S)c2cn(Cc3ccccc3F)c3ccccc23)CC1	4.5µM	0.89µM	n
O=C1OCCC1Sc1nnc(-c2ccc(F)cc2)n1Cc1ccccc1 (stereo not drawn)	n	n	n
CC1(CC(=O)N/N=C/c2cc(Br)c(O)cc2O)OCCO1	n	10µM	n
COc1ccc(NC2=Nc3cccc4cccc2c34)cc1OC	n	n	n
COc1ccc(CNC(=O)CN2c3ccccc3S(=O)(=O)c3ccccc32)cc1	n	n	x
O=C(/C=C/c1ccc(O)cc1)c1ccc(O)cc1O	u	1.8µM!	n
COc1cc(OC)cc(-c2nc3ccccc3c(=O)n2OC(=O)c2ccccc2C)c1	u	13µM	n
CCOC(=O)CSCc1nc(-c2ccc(Cl)cc2)oc1C	u	10µM	n
CCOC(=O)c1c(C)[nH]c(C)c1S(=O)(=O)N1CCN(C(=O)c2ccco2)CC1	n	n	x
